Data: PubChem BioAssay (EPA / NIEHS)
Inconclusive results are not listed. Active and inactive are the calls of the source. Rule for the calls: active = hit-call score of the fitted dose curve at least 0.9, where 1 is the maximum; inconclusive = response in the unintended direction; inactive = score below 0.9.

Assays:
[1] = molecular target: human Phosphoinositide 3-kinase alpha (PI3Ka), PIK3CA (gene 5290) (UniProt P42336); assay: NVS_ENZ_hPI3Ka: NovaScreen (NVS) Enzymatic Assay for human Phosphoinositide 3-kinase alpha (PI3Ka) (AID 2283196)
Summary of the method: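 Enzyme activity as fluorescence after mobility-shift separation of substrate and product, 1 h reaction, recombinant human PI3Kα; concentration-response to 50 uM max for chemicals passing a 25 uM duplicate screen.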

[2] = molecular target: human Protein Tyrosine Phosphatase Non-receptor Type 6 (PTPN6), PTPN6 (gene 5777) (UniProt P29350); assay: NVS_ENZ_hPTPN6: NovaScreen (NVS) Enzymatic Assay for human Protein Tyrosine Phosphatase Non-receptor Type 6 (PTPN6) (AID 2283210)
Experimental: NVS_ENZ_hPTPN6 is a biochemical, single-readout assay that uses extracted gene-proteins from SF9 in a cell-free assay. Measurements were taken 1.33 hours after chemical dosing in a 384-well plate.NVS_ENZ_hPTPN6 is one of one assay component(s) measured or calculated from the NVS_ENZ_hPTPN6 assay. It is designed to make measurements of enzyme activity, a form of enzyme reporter, as detected with fluorescence intensity signals by Fluorescence and electrophoretic mobility shift technology.Data from the assay component NVS_ENZ_hPTPN6 was analyzed into 1 assay endpoint. This assay endpoint, NVS_ENZ_hPTPN6, was analyzed in the positive analysis fitting direction relative to DMSO as the negative control and baseline of activity. Using a type of enzyme reporter, loss-of-signal activity can be used to understand changes in the enzymatic activity as they relate to the gene PTPN6. Furthermore, this assay endpoint can be referred to as a primary readout, because this assay has produced multiple assay endpoints where this one serves a enzymatic activity function. To generalize the intended target to other relatable targets, this assay endpoint is annotated to the phosphatase intended target family, where the subfamily is non-receptor tyrosine phosphatase. […]

[3] = molecular target: human Protein Tyrosine Phosphatase Receptor Type M (PTPRM), PTPRM (gene 5797) (UniProt P28827); assay: NVS_ENZ_hPTPRM: NovaScreen (NVS) Enzymatic Assay for human Protein Tyrosine Phosphatase Receptor Type M (PTPRM) (AID 2283215)
Experimental: NVS_ENZ_hPTPRM is a biochemical, single-readout assay that uses extracted gene-proteins in a cell-free assay. Measurements were taken 1.33 hours after chemical dosing in a 384-well plate.NVS_ENZ_hPTPRM is one of one assay component(s) measured or calculated from the NVS_ENZ_hPTPRM assay. It is designed to make measurements of enzyme activity, a form of enzyme reporter, as detected with fluorescence intensity signals by Fluorescence and electrophoretic mobility shift technology.Data from the assay component NVS_ENZ_hPTPRM was analyzed into 1 assay endpoint. This assay endpoint, NVS_ENZ_hPTPRM, was analyzed in the positive analysis fitting direction relative to DMSO as the negative control and baseline of activity. Using a type of enzyme reporter, loss-of-signal activity can be used to understand changes in the enzymatic activity as they relate to the gene PTPRM. Furthermore, this assay endpoint can be referred to as a primary readout, because this assay has produced multiple assay endpoints where this one serves a enzymatic activity function. To generalize the intended target to other relatable targets, this assay endpoint is annotated to the phosphatase intended target family, where the subfamily is receptor tyrosine phosphatase.
Binding assays used specific radioligands (tritiated, iodinated) with non-radioactive competitive displacement ligands in agonist or antagonist protocols (as indicated) and various reference compounds and inhibitors to titrate specific binding to receptors and transporters. Most enzyme assays (CYPs, kinases, phosphatases, proteases, HDACs) used recombinant protein and specific substrates (fluorescence mostly, some colorimetric and radioactive) and inhibitors, followed by a biochemical separation of substrate and product. All assays for the biochemical HTS were initially run in duplicate at a single concentration (10 uM for CYP450 assays and 25 uM for all others). […] Each assay was run with positive and negative controls, and concurrent controls on every plate. […]

[4] = molecular target: human Protein Tyrosine Phosphatase Non-receptor Type 1 (PTPN1), PTPN1 (gene 5770) (UniProt P18031); assay: NVS_ENZ_hPTPN1: NovaScreen (NVS) Enzymatic Assay for human Protein Tyrosine Phosphatase Non-receptor Type 1 (PTPN1) (AID 2283201)
Summary of the method: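 Cell-free fluorogenic-substrate activity assay on recombinant enzyme, read 1.33 h after dosing by fluorescence and electrophoretic mobility shift; loss of signal vs DMSO baseline. Primary screen in duplicate at 25 uM, hits then run in concentration-response up to 50 uM.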

[5] = molecular target: Tyrosine-protein phosphatase non-receptor type 11 (Homo sapiens) (UniProt Q06124); assay: NVS_ENZ_hPTPN11: NovaScreen (NVS) Enzymatic Assay for human Protein Tyrosine Phosphatase Non-receptor Type 11 (PTPN11) (AID 2283202)
Summary of the method: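 Recombinant human PTPN11 activity on a fluorescent substrate, with substrate/product separated by electrophoretic mobility shift; read 0.5 h after dosing, loss of signal vs DMSO. Duplicate 25 uM screen, then concentration-response up to 50 uM.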

[6] = molecular target: Tyrosine-protein phosphatase non-receptor type 13 (Homo sapiens) (UniProt Q12923); assay: NVS_ENZ_hPTPN13: NovaScreen (NVS) Enzymatic Assay for human Protein Tyrosine Phosphatase Non-receptor Type 13 (PTPN13) (AID 2283205)
Summary of the method: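 Cell-free assay of recombinant human PTPN13 with a fluorescent substrate, product separated by electrophoretic mobility shift and read 0.5 h after dosing. Primary screen at 25 uM in duplicate, then concentration-response up to 50 uM. Loss of signal fitted against DMSO.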

[7] = molecular target: Tyrosine-protein phosphatase non-receptor type 14 (Homo sapiens) (UniProt Q15678); assay: NVS_ENZ_hPTPN14: NovaScreen (NVS) Enzymatic Assay for human Protein Tyrosine Phosphatase Non-receptor Type 14 (PTPN14) (AID 2283206)
Summary of the method: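 Cell-free recombinant human PTPN14 with fluorescent substrate, read 0.5 h after dosing by fluorescence and electrophoretic mobility shift separating substrate from product. Primary screen at 25 uM in duplicate; hits run to 50 uM maximum; loss of signal versus DMSO.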

[8] = molecular target: human Sirtuin 2 (SIRT2), SIRT2 (gene 22933) (UniProt Q8IXJ6); assay: NVS_ENZ_hSIRT2: NovaScreen (NVS) Enzymatic Assay for human Sirtuin 2 (SIRT2) (AID 2283217)
Summary of the method: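 Cell-free recombinant human SIRT2, fluorescent substrate with product separated by electrophoretic mobility shift, 1 hr. Screened in duplicate at 25 uM; hits rerun singly in concentration-response up to 50 uM, relative to DMSO.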

[9] = molecular target: human Sirtuin 1 (SIRT1), SIRT1 (gene 23411) (UniProt Q96EB6); assay: NVS_ENZ_hSIRT1: NovaScreen (NVS) Enzymatic Assay for human Sirtuin 1 (SIRT1) (AID 2283219)
Experimental: NVS_ENZ_hSIRT1 is a biochemical, single-readout assay that uses extracted gene-proteins in a cell-free assay. Measurements were taken 1 hour after chemical dosing in a 384-well plate.NVS_ENZ_hSIRT1 is one of one assay component(s) measured or calculated from the NVS_ENZ_hSIRT1 assay. It is designed to make measurements of enzyme activity, a form of enzyme reporter, as detected with fluorescence intensity signals by Fluorescence and electrophoretic mobility shift technology.Data from the assay component NVS_ENZ_hSIRT1 was analyzed into 1 assay endpoint. This assay endpoint, NVS_ENZ_hSIRT1, was analyzed in the positive analysis fitting direction relative to DMSO as the negative control and baseline of activity. Using a type of enzyme reporter, loss-of-signal activity can be used to understand changes in the enzymatic activity as they relate to the gene SIRT1. Furthermore, this assay endpoint can be referred to as a primary readout, because this assay has produced multiple assay endpoints where this one serves a enzymatic activity function. To generalize the intended target to other relatable targets, this assay endpoint is annotated to the hydrolase intended target family, where the subfamily is protein deacetylase. […]

[10] = molecular target: human Protein Tyrosine Phosphatase Receptor Type F (PTPRF), PTPRF (gene 5792) (UniProt P10586); assay: NVS_ENZ_hPTPRF: NovaScreen (NVS) Enzymatic Assay for human Protein Tyrosine Phosphatase Receptor Type F (PTPRF) (AID 2283213)
Summary of the method: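 Cell-free fluorescence enzyme assay with recombinant protein and substrate; product separated by electrophoretic mobility shift. Read 1 h after dosing, single 25 uM duplicate screen, then concentration-response up to 50 uM; loss of signal vs DMSO.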

Chain of human Phosphoinositide 3-kinase alpha (PI3Ka), PIK3CA (gene 5290) (P42336 whole entry, looked up): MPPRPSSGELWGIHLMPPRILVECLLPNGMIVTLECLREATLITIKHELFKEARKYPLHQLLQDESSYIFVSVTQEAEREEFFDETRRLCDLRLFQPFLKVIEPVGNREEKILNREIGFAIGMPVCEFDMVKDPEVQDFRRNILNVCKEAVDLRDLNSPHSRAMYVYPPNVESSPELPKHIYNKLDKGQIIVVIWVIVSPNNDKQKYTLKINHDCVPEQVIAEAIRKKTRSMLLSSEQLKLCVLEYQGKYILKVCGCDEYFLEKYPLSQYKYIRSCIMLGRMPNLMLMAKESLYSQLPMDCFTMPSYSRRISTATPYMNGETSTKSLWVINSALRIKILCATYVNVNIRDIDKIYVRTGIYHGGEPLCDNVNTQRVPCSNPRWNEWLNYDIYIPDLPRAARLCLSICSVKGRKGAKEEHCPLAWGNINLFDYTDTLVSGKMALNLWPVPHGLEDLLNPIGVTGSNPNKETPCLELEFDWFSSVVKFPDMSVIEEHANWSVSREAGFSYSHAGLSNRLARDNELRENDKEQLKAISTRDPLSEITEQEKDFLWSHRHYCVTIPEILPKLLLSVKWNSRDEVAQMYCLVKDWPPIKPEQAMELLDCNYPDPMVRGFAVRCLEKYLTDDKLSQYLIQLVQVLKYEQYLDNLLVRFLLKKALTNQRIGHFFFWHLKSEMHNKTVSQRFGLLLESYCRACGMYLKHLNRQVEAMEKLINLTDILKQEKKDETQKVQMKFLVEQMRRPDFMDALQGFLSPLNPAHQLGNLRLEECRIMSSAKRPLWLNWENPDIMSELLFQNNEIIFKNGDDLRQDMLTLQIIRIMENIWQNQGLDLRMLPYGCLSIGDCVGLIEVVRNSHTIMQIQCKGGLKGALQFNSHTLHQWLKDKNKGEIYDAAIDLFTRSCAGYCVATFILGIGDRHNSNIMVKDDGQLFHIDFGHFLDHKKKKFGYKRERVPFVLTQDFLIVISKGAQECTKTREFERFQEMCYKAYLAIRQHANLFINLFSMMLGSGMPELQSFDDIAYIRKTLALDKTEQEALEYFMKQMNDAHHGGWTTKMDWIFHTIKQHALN
Chain of human Protein Tyrosine Phosphatase Receptor Type M (PTPRM), PTPRM (gene 5797) (P28827 whole entry, looked up): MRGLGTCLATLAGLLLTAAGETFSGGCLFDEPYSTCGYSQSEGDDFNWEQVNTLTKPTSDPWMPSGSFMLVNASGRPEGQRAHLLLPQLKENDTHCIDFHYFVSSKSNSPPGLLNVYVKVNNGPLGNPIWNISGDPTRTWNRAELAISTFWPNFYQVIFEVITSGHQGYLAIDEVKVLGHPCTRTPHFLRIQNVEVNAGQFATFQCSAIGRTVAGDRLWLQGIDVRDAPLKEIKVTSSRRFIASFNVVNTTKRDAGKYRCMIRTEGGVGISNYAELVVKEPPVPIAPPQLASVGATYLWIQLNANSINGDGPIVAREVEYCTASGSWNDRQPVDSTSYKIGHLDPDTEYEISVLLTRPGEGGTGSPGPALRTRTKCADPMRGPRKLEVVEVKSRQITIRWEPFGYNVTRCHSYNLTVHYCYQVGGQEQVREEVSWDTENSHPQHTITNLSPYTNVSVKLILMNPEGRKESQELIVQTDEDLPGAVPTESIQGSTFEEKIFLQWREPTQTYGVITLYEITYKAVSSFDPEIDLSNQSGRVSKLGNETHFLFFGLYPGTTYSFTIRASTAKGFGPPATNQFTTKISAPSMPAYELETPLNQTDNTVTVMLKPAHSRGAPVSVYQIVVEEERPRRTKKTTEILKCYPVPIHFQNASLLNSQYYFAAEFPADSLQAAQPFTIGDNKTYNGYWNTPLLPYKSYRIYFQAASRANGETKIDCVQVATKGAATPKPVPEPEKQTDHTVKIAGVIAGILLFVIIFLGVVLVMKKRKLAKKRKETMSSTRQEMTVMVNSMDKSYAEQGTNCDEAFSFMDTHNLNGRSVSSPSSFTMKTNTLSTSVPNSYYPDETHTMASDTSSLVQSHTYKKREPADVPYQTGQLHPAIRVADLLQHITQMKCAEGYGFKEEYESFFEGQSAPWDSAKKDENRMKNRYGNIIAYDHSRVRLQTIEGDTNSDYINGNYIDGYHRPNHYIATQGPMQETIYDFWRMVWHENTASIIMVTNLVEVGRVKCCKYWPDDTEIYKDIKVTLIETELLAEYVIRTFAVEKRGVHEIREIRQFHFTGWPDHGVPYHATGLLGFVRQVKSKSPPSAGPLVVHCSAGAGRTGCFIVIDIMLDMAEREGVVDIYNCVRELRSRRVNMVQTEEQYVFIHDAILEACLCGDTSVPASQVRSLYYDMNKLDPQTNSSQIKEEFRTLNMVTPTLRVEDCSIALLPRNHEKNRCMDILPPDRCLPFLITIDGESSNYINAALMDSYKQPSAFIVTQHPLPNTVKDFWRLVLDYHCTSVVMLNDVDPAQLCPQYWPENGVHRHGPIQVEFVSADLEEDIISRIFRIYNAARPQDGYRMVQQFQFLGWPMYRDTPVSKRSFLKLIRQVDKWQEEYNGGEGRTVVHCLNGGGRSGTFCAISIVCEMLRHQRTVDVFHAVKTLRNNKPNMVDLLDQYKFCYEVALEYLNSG
Chain of Tyrosine-protein phosphatase non-receptor type 14 (Homo sapiens) (Q15678 whole entry, looked up): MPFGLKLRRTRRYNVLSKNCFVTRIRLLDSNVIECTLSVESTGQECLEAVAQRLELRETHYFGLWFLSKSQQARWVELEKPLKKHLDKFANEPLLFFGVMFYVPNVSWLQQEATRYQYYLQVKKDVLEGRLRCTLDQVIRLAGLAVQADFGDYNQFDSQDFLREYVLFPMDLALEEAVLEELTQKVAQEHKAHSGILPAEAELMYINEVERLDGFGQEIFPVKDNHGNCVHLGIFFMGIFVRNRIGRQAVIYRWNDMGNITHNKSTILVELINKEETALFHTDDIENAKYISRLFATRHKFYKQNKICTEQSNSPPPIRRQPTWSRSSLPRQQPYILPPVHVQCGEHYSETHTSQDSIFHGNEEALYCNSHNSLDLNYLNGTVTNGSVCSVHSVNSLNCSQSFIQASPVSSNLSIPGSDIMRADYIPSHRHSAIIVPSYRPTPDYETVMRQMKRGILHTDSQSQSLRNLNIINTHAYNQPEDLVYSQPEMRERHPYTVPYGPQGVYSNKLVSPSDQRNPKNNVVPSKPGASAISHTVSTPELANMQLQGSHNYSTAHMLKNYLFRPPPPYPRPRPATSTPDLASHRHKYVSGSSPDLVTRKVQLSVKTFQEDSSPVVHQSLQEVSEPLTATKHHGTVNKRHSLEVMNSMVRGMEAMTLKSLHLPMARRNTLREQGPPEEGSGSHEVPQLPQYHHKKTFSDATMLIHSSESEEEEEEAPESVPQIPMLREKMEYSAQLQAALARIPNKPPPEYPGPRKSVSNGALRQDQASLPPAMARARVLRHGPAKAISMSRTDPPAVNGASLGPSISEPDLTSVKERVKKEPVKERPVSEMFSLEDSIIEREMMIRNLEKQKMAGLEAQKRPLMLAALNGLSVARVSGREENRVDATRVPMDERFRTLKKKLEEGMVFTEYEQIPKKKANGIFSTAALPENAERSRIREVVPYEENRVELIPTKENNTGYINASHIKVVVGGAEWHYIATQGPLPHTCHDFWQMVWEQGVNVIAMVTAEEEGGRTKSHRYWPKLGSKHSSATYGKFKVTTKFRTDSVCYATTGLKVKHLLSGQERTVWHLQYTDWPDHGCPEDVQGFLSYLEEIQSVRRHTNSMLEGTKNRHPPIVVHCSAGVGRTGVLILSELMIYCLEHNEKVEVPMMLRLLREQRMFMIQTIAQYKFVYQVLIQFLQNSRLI
Chain of human Protein Tyrosine Phosphatase Non-receptor Type 6 (PTPN6), PTPN6 (gene 5777) (P29350 whole entry, looked up): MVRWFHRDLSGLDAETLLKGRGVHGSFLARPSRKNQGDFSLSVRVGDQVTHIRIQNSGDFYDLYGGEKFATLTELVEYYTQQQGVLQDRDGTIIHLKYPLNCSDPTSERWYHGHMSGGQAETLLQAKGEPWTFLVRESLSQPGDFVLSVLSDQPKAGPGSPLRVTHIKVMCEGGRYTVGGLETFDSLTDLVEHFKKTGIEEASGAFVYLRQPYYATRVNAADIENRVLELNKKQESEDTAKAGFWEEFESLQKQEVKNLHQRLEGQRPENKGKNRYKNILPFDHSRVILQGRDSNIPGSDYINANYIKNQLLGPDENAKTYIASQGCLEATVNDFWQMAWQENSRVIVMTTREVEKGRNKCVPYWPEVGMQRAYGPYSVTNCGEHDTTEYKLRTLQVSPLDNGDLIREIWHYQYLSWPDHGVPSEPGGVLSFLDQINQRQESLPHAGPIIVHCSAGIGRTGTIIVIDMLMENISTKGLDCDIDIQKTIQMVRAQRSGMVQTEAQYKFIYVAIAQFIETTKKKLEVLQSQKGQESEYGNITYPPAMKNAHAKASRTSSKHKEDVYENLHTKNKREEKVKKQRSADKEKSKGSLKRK
Chain of human Protein Tyrosine Phosphatase Non-receptor Type 1 (PTPN1), PTPN1 (gene 5770) (P18031 whole entry, looked up): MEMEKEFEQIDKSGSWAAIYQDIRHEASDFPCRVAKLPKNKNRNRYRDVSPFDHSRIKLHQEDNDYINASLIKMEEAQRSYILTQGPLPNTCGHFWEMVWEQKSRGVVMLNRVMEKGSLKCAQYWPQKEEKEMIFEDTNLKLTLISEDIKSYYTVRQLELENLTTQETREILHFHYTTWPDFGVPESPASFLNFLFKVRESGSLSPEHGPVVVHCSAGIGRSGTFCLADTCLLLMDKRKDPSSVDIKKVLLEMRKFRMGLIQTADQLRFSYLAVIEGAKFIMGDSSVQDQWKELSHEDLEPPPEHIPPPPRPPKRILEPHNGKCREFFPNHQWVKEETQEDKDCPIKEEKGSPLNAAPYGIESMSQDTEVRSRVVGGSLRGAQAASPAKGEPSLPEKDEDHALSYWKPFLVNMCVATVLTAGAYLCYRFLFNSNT

Structure (SMILES): CCCCCCOC(C)=O
- outcome [1]: inactive

Structure (SMILES): CCCCOCCOCCO
- outcome [2]: inactive

Structure (SMILES): O=C1OC2(c3ccc(O)cc3Oc3cc(O)ccc32)c2ccccc21
- outcome [1]: inactive

Structure (SMILES): N#CCCCC(C#N)CCC#N (centres undefined)
- outcome [1]: inactive

Structure (SMILES): CC(C)Cc1ccccc1
- outcome [1]: inactive

Structure (SMILES): C=CC(=O)OCCCCCC
- outcome [1]: inactive

Structure (SMILES): CCOC(=O)C(=O)OCC
- outcome [1]: inactive

Structure (SMILES): C=CC(=O)OCC(CO)(COC(=O)C=C)COC(=O)C=C
- outcome [1]: inactive

Structure (SMILES): CC(CO)c1ccccc1 (centres undefined)
- outcome [1]: inactive

Structure (SMILES): C[C@]12CC[C@@H]3c4ccc(O)cc4CC[C@H]3[C@@H]1CC[C@@H]2O
- outcome [3]: inactive

Structure (SMILES): O=C(c1ccc(OCCN2CCCCC2)cc1)c1c(-c2ccc(O)cc2)sc2cc(O)ccc12
- AC50 [4]: 5.48 µM (active)
- AC50 [5]: 28 µM (active)
- AC50 [6]: 30.9 µM (active)
- outcome [7]: inactive
- AC50 [3]: 37.9 µM (active)
- outcome [8]: inactive
- AC50 [9]: 17.8 µM (active)

Structure (SMILES): CC/C(=C(\c1ccccc1)c1ccc(OCCN(C)C)cc1)c1ccccc1
- AC50 [1]: 16.1 µM (active)
- AC50 [6]: 12.1 µM (active)
- outcome [7]: inactive
- outcome [10]: inactive
- AC50 [3]: 13.9 µM (active)

Structure (SMILES): Cc1ccc(C(C)(C)O)cc1
- AC50 [1]: 25 µM (active)

Structure (SMILES): S=c1[nH][nH]c(=S)s1
- outcome [1]: inactive
